Screening results from PubChem.
Most compounds without a hit are left out; they make up all but 11% or so of the library.
3T3 cytotox: Cytotoxic Profiling in NIH 3T3 Cell Line of Diverse Libraries Using Quantitative High-Throughput Screening; AID 1345082, 2018; Potency, µM (doses to about 96.7 µM), without a hit: at the highest dose activity change, negative = cytotoxicity, usual class: inhibitors; 4.3% of 94,000 active; NIH 3T3 viability, CellTiter-Glo ATP luminescence, 48-72 h; also: nearly all actives have a fitted effect of over 55% in size
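Cytotoxicity is measured as loss of cellular ATP: NIH 3T3 cells (400/well) are exposed to compound for 48 or 72 hr at 37 °C, then CellTiter-Glo luminescence is imaged after 10 min at room temperature.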
HEK293 tox: Cytotoxic Profiling in HEK 293 Cell Line of Diverse Libraries Using Quantitative High-Throughput Screening; HEK 293 viability, ATP luminescence (CellTiter-Glo), 48-72 h; Potency, µM (top dose mostly 115 µM), without a hit: at the highest dose activity change, negative = cytotoxicity, hits mostly inhibitors; 6.6% of 94,000 active; AID 1345083, 2018; also: nearly all actives have a fitted effect of over 60% in size
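HEK 293 cells at 250 cells/well were exposed to compounds by pintool transfer for 48 or 72 hr at 37 degree Celsius, 5% CO2. Viability was read as ATP-coupled luminescence with CellTiter-Glo after 10 min at room temperature.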
Luciferase inh: Firefly luciferase inhibition profiling of diverse chemical library using quantitative high-throughput screening | Potency, µM (series often up to 115 µM), hits mostly inhibitors | purified P. pyralis luciferase, luminescence, biochemical | AID 1347043, 2019 | 2.5% of 76,000 active | Luciferin 4-monooxygenase (Photinus pyralis), P08659; also: nearly all actives have a fitted effect of over 65% in size
Target sequence (P08659 whole entry, looked up): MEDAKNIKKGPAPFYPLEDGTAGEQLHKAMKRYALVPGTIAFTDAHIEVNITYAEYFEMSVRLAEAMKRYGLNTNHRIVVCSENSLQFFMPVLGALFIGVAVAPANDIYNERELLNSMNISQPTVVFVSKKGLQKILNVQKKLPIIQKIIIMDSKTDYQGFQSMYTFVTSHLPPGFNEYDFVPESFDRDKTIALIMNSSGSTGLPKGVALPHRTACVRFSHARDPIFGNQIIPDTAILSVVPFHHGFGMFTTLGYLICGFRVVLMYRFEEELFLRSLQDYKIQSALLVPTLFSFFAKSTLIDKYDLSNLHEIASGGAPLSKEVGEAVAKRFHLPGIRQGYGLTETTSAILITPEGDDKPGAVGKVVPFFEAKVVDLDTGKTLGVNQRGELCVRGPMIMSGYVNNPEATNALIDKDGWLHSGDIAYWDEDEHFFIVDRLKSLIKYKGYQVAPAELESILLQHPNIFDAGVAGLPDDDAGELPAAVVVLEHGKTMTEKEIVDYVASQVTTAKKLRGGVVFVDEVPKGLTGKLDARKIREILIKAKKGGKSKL
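Luminescence read by CCD imaging after purified firefly luciferase (10nM final) was added to substrate buffer holding 10uM D-luciferin and 10uM ATP, pH 7.5, pre-dosed with compound.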
hNpr1 antagonist: Natriuretic polypeptide receptor (hNpr1) antagonism - Primary qHTS; HEK293 hNpr1 GloSensor cGMP, ANP-stimulated luminescence; Atrial natriuretic peptide receptor 1 (Homo sapiens), P16066; 1.6% of 76,000 active; Potency, µM (highest dose often 46.3 µM), for the others: at the top dose activity change, negative = inhibition, hits mostly inhibitors; calls by dose curve; also: nearly all actives have a fitted effect of over 60% in size
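HEK293 cells stably expressing human Npr1 and cGMP GloSensor pGS-40F, loaded 2 h with 2% GloSensor reagent, given compound 30 min at room temperature. Luminescence read before and 20 min after 0.1 nM hNppA.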
The depositor's hits bear a star; i = inactive; ? = inconclusive; / = not tested or not shown; ! = not confirmed by another sample; [ ] = dose if it differs, or a comment. Unless noted, calls follow the shape of the dose curve; as a rule, active = well fitted curve in the direction sought with a large enough effect; inconclusive = small, poorly fitted or top-dose-only effect, or another doubt; inactive = no such curve, though single readings can be large; an effect the other way counts as inactive or inconclusive. % is scaled to controls: 0 for no effect and ±100 for the full control effect; potency is read from the fitted curve at half-maximal effect.

SMILES | 3T3 cytotox | HEK293 tox | Luciferase inh | hNpr1 antagonist
Clc1ccc(CNC[C@H]2Cn3c(-c4ccccc4)cnc3CO2)cc1 | 89.1µM* | 100µM* | i | ?
O=C(Nc1ccc2c(c1)CCC2)C1CCN(C(=O)c2ncn3c2COC(c2ccc(F)cc2)C3)CC1 (centres undefined) | i | 6.8% | 28.2µM* | 1.2%
Cc1ccc(-c2nc(C(=O)N3CCN(c4ccc(C)cc4)CC3)no2)cc1 | 1.4% | 1.6% | 14.1µM* | -1.3%
Cc1ccc(-c2cn3c(n2)CO[C@@H](CNCc2ccc(S(C)(=O)=O)cc2)C3)cc1 | -27.5%[174 µM] | ? | ? | -20.8%[70.6 µM]
O=C(N[C@H]1CCN2C(=O)c3cc(-c4ccc(F)cc4F)ccc3NC(=O)[C@H]12)c1cnccn1 | ? | -2.1% | i | 3.4%
O=C(NC1CCCCC1)c1ccc2nnc(CC3CC3)n2c1 | -25.2%[138 µM] | -13.5%[172 µM] | / | /
O=C(c1ccc(C(F)(F)F)cc1)N1CCCN(c2ccnc3ccnn23)CC1 | ? | 22.4µM* | / | /
CN(CC(=O)N1CCCn2nc(-c3cccc(C(F)(F)F)c3)cc2C1)S(=O)(=O)c1ccc2c(c1)oc(=O)n2C | ? | 31.6µM* | / | /
COc1cccc(C(=O)N2CCC(C(=O)N3CC[C@@](C)(O)[C@@H](O)C3)CC2)c1 | -12.6% | -12.4% | i | 1.5%
COCCN1C(=O)c2ccccc2C(C(=O)Nc2nc3ccccc3[nH]2)C12CCCC2 (centres undefined) | -3.8% | 4.6% | i | 4.7%
COc1cccc(C(=O)N2CCCC3(CN[S+](=O)([O-])c4cnccc4N3)C2)c1 (centres undefined) | -14.0% | 4.2% | / | /
CC(C)(Oc1nn(Cc2cccc(Cl)c2)c2ccccc12)C(=O)NC1CCC(O)CC1 (centres undefined) | ? | ? | i | -25.6%
Cc1ccccc1CCC1CCCN(C(=O)C2(C)CC2)C1 (centres undefined) | ? | 22.4µM* | ? | -6.7%
COc1ccc(-c2cn3c(n2)CO[C@@H](CNCc2ccc(OC(F)(F)F)cc2)C3)cc1 | ? | 44.7µM* | ? | ?
Cc1nn(-c2ccccc2)c(C)c1[C@@H]1C=C[C@@H](NCc2cccc(C#N)c2)C1 | ? | 63.1µM* | i | -13.0%[70.6 µM]
Cc1ccc(Nc2ccnc(N3CCCC3C(=O)NCCCc3ccccc3)n2)cc1 (centres undefined) | ? | 39.8µM* | / | /
COc1ccccc1-n1cnc2cccnc21 | ? | ? | i | 0.0%[70.6 µM]
COc1ccc(CN2CCc3oc(C)c(C(=O)NC4CCN(C)CC4)c3C2)cc1 | -13.2% | ? | i | -0.2%
CCOc1nccn2c(-c3ccc(CN4CCN(C(C)=O)CC4)cc3)cnc12 | ? | -25.4%[172 µM] | ? | -0.5%[70.6 µM]
CC(C)(C)NC(=O)C[C@@H]1CCNC[C@@H]1Cc1cc(-c2ccc(F)cc2)on1 | ? | ? | i | -7.6%[70.6 µM]
O=C(NC1C[C@H]2CC[C@@H](C1)N2C(=O)NCCc1ccccc1)c1ccc(F)cc1 (some centres undefined) | -20.5% | ? | / | /
Clc1ccc(CNC[C@H]2Cn3c(-c4cccc(Cl)c4)cnc3CO2)cc1 | 44.7µM* | 63.1µM* | i | ?
Cc1cnc(C(=O)NC2C[C@H]3CC[C@@H](C2)N3C(=O)Nc2cccc(C(F)(F)F)c2)cn1 (some centres undefined) | ? | -28.6% | i | -14.3%
Cc1ccc(S(=O)(=O)N2CCCC(Cn3c(C)nc4cccnc43)C2)c(C)c1 (centres undefined) | ? | ? | i | ?
C[S+](=O)([O-])N1CCC(Cn2ccc3c(N4CCOCC4)nc(-c4cncnc4)cc32)CC1 | ? | -15.2% | i | -9.2%
SMILES | 3T3 cytotox | HEK293 tox | Luciferase inh | hNpr1 antagonist
C[C@H]1CCCN1C(=O)c1nnc(COc2ccc(Cl)cc2)n1-c1ccccc1 | 3.16µM* | 79.4µM* | i | -14.7%[70.6 µM]
CC1(C(=O)N2CCC(c3ccccc3)CC2)CCc2cnc(Nc3ccncc3)nc21 (centres undefined) | ? | 70.8µM* | i | ?
CNC(=O)c1cc(C)nc2onc(C3CCN(C(=O)c4ccc(OC)cc4)C3)c12 (centres undefined) | -1.4% | 2.6% | / | /
COc1ccc(-n2nc(C3CCN(Cc4ccc(F)cc4)CC3)[nH]c2=O)cc1 | ? | 17.8µM*! | i | -22.1%
COCCn1ccc2c(C3=CCOCC3)nc(-c3cccc4cn[nH]c34)cc21 | ? | 79.4µM* | i | -16.2%[70.6 µM]
O=C(Nc1cccc(C(F)(F)F)c1)c1nc2c(o1)CCN(Cc1cccs1)CC2 | ? | ? | 8.91µM* | ?
N[C@@H]1CC[C@H](C(=O)N2CCN(Cc3cccc(C(F)(F)F)c3)CC2)C1 | -29.5% | ? | i | 3.5%
O=C1CCN(C[C@@H](O)COCc2ccccc2)c2ccc(F)cc2CN1Cc1ccccc1 | ? | 44.7µM* | / | /
CN1CC(=O)N(C2CCNC2)Cc2c1ncnc2N1CCC(N2CCCCC2)CC1 (centres undefined) | i | i | / | /
O=C(c1ccc(C(F)(F)F)cc1)N1CCC2(C1)C(=NC1CCCCC1)NC(=O)N2c1cccnc1 (centres undefined) | -2.0% | i | / | /
Cc1cc2cc(-c3c(C)noc3C)nc(-c3ccc([S+](C)(=O)[O-])cc3)c2o1 | ? | -19.6%[172 µM] | i | 1.3%[70.6 µM]
c1ccc(OCC2CN(Cc3ccncc3)CC23CN(c2ccccc2)C3)cc1 (centres undefined) | 89.1µM* | ? | i | -1.6%[70.6 µM]
COCCCn1c(C)cc(C(=O)NCCc2noc(COC)n2)c1C | i | 4.6% | i | 0.0%
O=C1NC(=NC2CCCC2)C2(CCCN(Cc3ccccc3)C2)N1c1cccnc1 (centres undefined) | 25.1µM* | -10.1% | / | /
c1ccc(-c2ccnc(NCC3OCCc4ccccc43)n2)nc1 (centres undefined) | ? | 39.8µM* | 44.7µM* | -10.7%
Cc1ccc(C2Cn3nnc(C(=O)N4CCC(C(=O)NCc5ccc(F)cc5F)CC4)c3CO2)cc1 (centres undefined) | i | -1.3% | ? | -2.4%
Cc1cc(OCC(=O)O)c(C)c2c1CC[C@@H]([C@H](C)C(=O)NCc1ccccc1)C2 | 79.4µM* | i | i | 2.8%[70.6 µM]
Cc1cccc(OCC(=O)Nc2cccc(-c3nnc4n3CCCC4)c2)c1 | -29.2% | ? | i | -17.2%
CCOc1ccc(NC(=O)Cn2c(N3CCc4ccccc4C3)nc(C)cc2=O)cc1 | 31.6µM* | 39.8µM* | i | -12.2%
O=C(O)Cn1nc(C2CCOCC2)nc1CC1NC(=O)NC1=O (centres undefined) | i | ? | i | 4.3%
O=C1NC2(CN(Cc3ccccc3C(F)(F)F)C2)Oc2ccccc21 | ? | 39.8µM* | i | -0.8%
Cc1noc(C)c1-c1cc2cc(CN(C)C)oc2c(NCCOc2ccccc2)n1 | 79.4µM* | ? | i | -21.1%[70.6 µM]
O=C(c1ccccc1F)N1CCCN(c2cc(-c3ccccc3)[nH]n2)CC1 | -25.4% | -27.7% | i | -2.1%
COCCCNC(=O)C(C)(C)Oc1nn(Cc2cccc(Cl)c2)c2ccccc12 | ? | ? | i | ?
